From PubChem BioAssay AID651791 (National Center for Advancing Translational Sciences (NCATS), 2012)
Results filed as inconclusive are left out. The source made the active and inactive calls. Calls follow the shape of the dose curve; as a rule, active = well fitted inhibition curve with a large enough effect; inconclusive = small, poorly fitted or top-dose-only effect; inactive = no such curve, though single readings can be large or run the other way.

Assay: InCell qHTS Assay for Inhibitors of the mTORC1 Signaling Pathway in MEF (Tsc2-/-, p53-/-) Cells: Hit Validation;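 also: phospho-S6 Ser235/236 signal normalized to propidium iodide cell count per well; nearly all actives have a fitted effect of over 75% in size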
Conditions: phospho-rpS6 immunofluorescence, 24 h; activity change, negative = inhibition: at 38.3 µM (top of the series)
Potency is read from the fitted curve at half-maximal effect.

Potency, active:
COc1cc(OC)c(NC(=O)Nc2ccc3c(c2)N(C)C(=O)c2ccccc2S3)cc1Cl 13.1 µM
CCOCc1cc(CN2CCN(c3ccccc3OC)CC2)c(O)c2ncccc12 2.07 µM
Cc1ccc(CN2C(=O)C(=O)c3cc(Br)cc(C)c32)cc1 18.5 µM
CCCCS(=O)(=O)c1oc(-c2cccs2)nc1S(=O)(=O)c1ccc(F)cc1 3.29 µM
CCCCS(=O)(=O)c1oc(-c2cccs2)nc1S(=O)(=O)c1ccccc1 1.47 µM

Activity change, negative = inhibition, -100%:
CCOc1cc(CNc2ccc(O)cc2)ccc1OCc1ccc(Cl)cc1
Cc1ccc(C)c(NC(=O)Nc2cc3c(cc2N2CCCCC2)n(C)c(=O)n3C)c1
Cc1c(C2=CCN(S(=O)(=O)c3ccc(Br)cc3)CC2)c2ccccc2n1CC(=O)N1CCCC1
Cc1ccc(NC(=O)CSc2nc(=O)cc(N)n2CCc2ccccc2)cc1
Cc1nc2nncn2c(NCc2ccc(Cl)cc2)c1C
CCOC(=O)N1CCN(Cc2nc3cc(NC(=O)c4ccccc4OC)ccc3n2C(C)C)CC1
Cc1nn(CC(=O)N2CCN(c3ccccc3F)CC2)c(=O)c2cccn12
CN(C)c1ccc(-c2nc3ccccn3c2Nc2ccc3c(c2)OCCO3)cc1
COc1ccc(S(=O)(=O)N(Cc2nc(-c3cccc(C)c3)no2)C2CCCCC2)cc1
COc1ccc(C)cc1NC(=O)CCNS(=O)(=O)c1cccc2nonc12
COc1ccc(N2CCN(C(=O)C3CCN(Cc4nc(-c5ccc(Cl)cc5)oc4C)CC3)CC2)cc1
Cc1ccc(C(C)C)c(OCC(=O)Nc2cc(-c3nc4ccccc4[nH]3)ccc2C)c1
CCCN1C(=O)C(Cc2nc3ccccc3c(=O)n2CC)c2ccccc21 (configuration not stated)
Cc1ccccc1NC(=O)Cn1cc(C(=O)c2cccs2)c2ccccc21
Cc1ccc(C)c(S(=O)(=O)NCC(c2ccco2)S(=O)(=O)c2ccc(F)cc2)c1 (configuration not stated)
COc1ccc(N(C)C(=O)c2cc(S(=O)(=O)N3CCc4ccccc43)cn2C)c(OC)c1
CC(C)c1ccc(C2Sc3ccccc3NC3=C2C(=O)c2ccccc23)cc1 (configuration not stated)
CCN(Cc1nc(-c2ccc(OC)cc2)oc1C)S(=O)(=O)c1ccc(Cl)cc1
COc1ccc(Cl)cc1NC(=O)CSc1nc(-c2ccco2)cc(C(F)(F)F)n1
CCOC(=O)c1sc2ccccc2c1S(=O)(=O)Nc1ccc(CC)cc1
CC(C)(C)c1ccc(C(=O)Nc2nnc3n2CCS3)cc1
Cn1nnnc1SCCCNCc1cc(Cl)ccc1OCc1ccc(F)cc1
COc1ccc(CNC(=O)c2cccc(N3CCCS3(=O)=O)c2)cc1OC
CC(C)Cc1ccc(S(=O)(=O)N2CCC(c3ccncc3)CC2)cc1
CCCn1c2ccc(C)cc2c2nnc(SCCN3CCCCC3)nc21
CCOC(=O)CSc1nc2cc3c(cc2c(=O)n1CCCCCC(=O)NCc1ccc2c(c1)OCO2)OCO3
Cc1cc(C)c(NC(=O)c2sc3nc(C)cc(C)c3c2NC(=O)c2ccccc2)c(C)c1
CCc1ccccc1NC(=O)CSc1nc2c(oc3ccccc32)c(=O)n1-c1ccccc1F
COc1cc(C(=O)Nc2ccc(NC(=O)c3ccc(C(C)(C)C)cc3)cc2)cc(OC)c1OC
COc1ccc(Nc2cc(C)nc(-n3nc(C)cc3C)n2)cc1Cl

Activity change, negative = inhibition, -2.04%:
Cc1ccccc1CN1C(=O)C(O)(CC(=O)c2ccccc2)c2cc(Cl)ccc21 (configuration not stated)

Activity change, negative = inhibition, -12.8%:
Cn1nnnc1SCCCNCc1ccccc1OCc1ccc(Cl)cc1
